Outcome and AC50 data for 21 compounds are collected here from PubChem BioAssay (EPA / NIEHS).

Values joined by “and” are separate entries in the source; they are usually repeats but may differ in a detail not shown here. Equal values may be shown once. Results filed as inconclusive are left out. Active and inactive are the calls of the source. Rule for the calls: active = hit-call score of the fitted dose curve at least 0.9, where 1 is the maximum; inconclusive = response in the unintended direction; inactive = score below 0.9.

In assay [1] the target is Cellular tumor antigen p53 (Homo sapiens) (UniProt P04637). In words: TOX21_p53_BLA_p3_ratio: Tox21 HCT-116 p53 Agonism Beta-lactamase Assay, Ratio, Phase 3 (AID 2283596). A digest of the protocol: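 Cells were seeded at 4000/well, rested 5 h at 37C, then dosed with DMSO compound solutions (217-fold dilution) for 16 h. CCF4-AM substrate was loaded for 2 h at room temperature, and the 460/530 nm emission ratio was fitted for gain of signal versus DMSO.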

A short description of assay [2]: TOX21_p53_BLA_p4_viability: Viability Assessment in the Tox21 HCT-116 p53 Agonism Beta-lactamase Assay, Phase 4 (AID 2283597).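 Note: hits lower the luminescence signal meaning cytotoxicity.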 A digest of the protocol:
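Viability is taken as cellular ATP: after 16 h compound exposure of HCT116 cells and a 2 h room-temperature CCF4-AM substrate step, CellTiter-Glo reagent is added and luminescence is measured 30 min later.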

A short description of assay [3]: TOX21_p53_BLA_p5_viability: Viability Assessment in the Tox21 HCT-116 p53 Agonism Beta-lactamase Assay, Phase 5 (AID 2283600). In outline:
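Viability is taken from cellular ATP content, measured by luciferase luminescence in the same wells after the beta-lactamase ratio read. Cells are seeded at 4000 per well and exposed to DMSO-dissolved compounds, diluted 217-fold, for 16 h.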

The target of assay [4] is Cellular tumor antigen p53 (Homo sapiens) (UniProt P04637). As to the kind of experiment: TOX21_p53_BLA_p4_ratio: Tox21 HCT-116 p53 Agonism Beta-lactamase Assay, Ratio, Phase 4 (AID 2283601). A digest of the protocol:
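HCT-116 p53 beta-lactamase reporter cells (4000/well) preincubated 5 h, then compound (217-fold dilution of DMSO stock) for 16 h at 37C. CCF4-AM substrate added 2 h at room temperature; 460/530 nm emission ratio fitted upward versus DMSO.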

A short description of assay [5]: Tanguay_ZF_120hpf_MORT_legacy: (Legacy) Oregon State University Tanguay Lab 120 Hour Post-fertilization zebrafish Assay for Mortality (AID 2283633).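 For AC50: fitted as increase in binary mortality versus DMSO negative control.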 In outline: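 Mortality endpoint from a multiplexed whole-embryo zebrafish screen. Dechorionated wild-type embryos received compound at 6 hpf and remained under static exposure at 28C until 120 hpf, with death noted as a present/absent call.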

Assay [6] in a line: Tanguay_ZF_120hpf_YSE_legacy: (Legacy) Oregon State University Tanguay Lab 120 Hour Post-fertilization zebrafish Assay for Yolk Sac Edema (AID 2283634).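 For AC50: actives raise the incidence of yolk sac edema above the DMSO baseline.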 In outline:
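Readout: presence or absence of yolk sac edema at 120 hpf, fitted upward against DMSO controls. Exposure ran statically from 6 hpf in dechorionated embryos kept at 28C.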

A short description of assay [7]: Tanguay_ZF_120hpf_EYE_legacy: (Legacy) Oregon State University Tanguay Lab 120 Hour Post-fertilization zebrafish Assay for Eye Malformation (AID 2283636).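 Note: binary presence or absence of eye malformation scored by brightfield in 120 hpf larvae.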 In outline:
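5D wild-type embryos, pronase-dechorionated at 4 hpf; static exposure 6–120 hpf, 28C, dark; DMSO 0.64% final; 5uM trimethyltin chloride positive control. Binary eye-defect scoring at 120 hpf; dead embryos not scored.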

The nature of assay [8]: Tanguay_ZF_120hpf_SNOU_legacy: (Legacy) Oregon State University Tanguay Lab 120 Hour Post-fertilization zebrafish Assay for Snout Malformation (AID 2283637). A digest of the protocol: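 Binary brightfield scoring of snout malformation at 120 hpf. Dechorionated 5D wild-type embryos, one per well, static exposure from 6 hpf at 28C, sealed and dark; final DMSO 0.64% (vol/vol), DMSO as baseline; 5uM trimethyltin chloride positive control.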

Assay [9] deals with Cellular tumor antigen p53 (Homo sapiens) (UniProt P04637). In words: TOX21_p53_BLA_p5_ratio: Tox21 HCT-116 p53 Agonism Beta-lactamase Assay, Ratio, Phase 5 (AID 2283599). A digest of the protocol:
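HCT-116 p53-bla cells (4000/well) plated 5 h, dosed with compound (217-fold DMSO dilution) for 16 h at 37 C; CCF4-AM substrate 2 h at room temperature. Activity is the 460/530 nm emission ratio (405 nm excitation), fitted in gain-of-signal direction versus DMSO.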

A short description of assay [10]: Tanguay_ZF_120hpf_AXIS_legacy: (Legacy) Oregon State University Tanguay Lab 120 Hour Post-fertilization zebrafish Assay for Body Axis Malformation (AID 2283635). A digest of the protocol:
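Static 6–120 hpf chemical exposure of dechorionated wild-type 5D zebrafish, one per well at 28C; morphology endpoint scored binary at 120 hpf relative to DMSO control.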

Chain of Cellular tumor antigen p53 (Homo sapiens) (P04637 whole entry, looked up): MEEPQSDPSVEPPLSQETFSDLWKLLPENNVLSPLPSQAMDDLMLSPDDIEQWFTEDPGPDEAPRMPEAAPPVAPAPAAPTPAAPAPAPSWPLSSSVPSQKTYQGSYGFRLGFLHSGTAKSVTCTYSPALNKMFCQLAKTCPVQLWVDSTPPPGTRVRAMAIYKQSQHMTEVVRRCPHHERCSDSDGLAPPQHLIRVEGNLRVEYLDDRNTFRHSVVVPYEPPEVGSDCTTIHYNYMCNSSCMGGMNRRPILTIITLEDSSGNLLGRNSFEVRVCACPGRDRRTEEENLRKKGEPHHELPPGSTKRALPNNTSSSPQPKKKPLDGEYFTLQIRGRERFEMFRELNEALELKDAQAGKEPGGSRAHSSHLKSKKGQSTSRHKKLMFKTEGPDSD

Turning to `Cc1cc2c(cc1C(F)(F)F)N(C(=O)Nc1ccc(Oc3cccnc3C)nc1)CC2`, the outcome in assay [1], in assay [2], in [3], in assay [4], in [5] and in assay [6] was inactive. The result in assay [7] and in [8] was inactive.

In the case of `Clc1cc(Cl)c2c(c1)N=C1CCCCCN1C2`, the result in assay [1], in assay [2], in assay [9], in assay [4], in [5] and in assay [7] was inactive. Also, the half-maximal activity concentration (AC50) in assay [6] is 21.5 µM (active); in [8], 8.56 µM (active).

On to `Cc1cn([C@H]2C[C@H](N=[N+]=[N-])[C@@H](CO)O2)c(=O)[nH]c1=O`, for which the outcome in [1], in assay [2], in assay [9], in assay [3], in assay [4] and in assay [5] was inactive. The compound was called inactive in [6], in assay [7] and in [8].

Turning to `CN(C)c1ccc(C(=C2C=CC(=[N+](C)C)C=C2)c2ccc(N(C)C)cc2)cc1`, the AC50 is 9.02 µM (active) and 31.5 µM (active) and 8.23 µM (active) in assay [1]; 28.8 µM (active) and 20.6 µM (active) and 14.3 µM (active) in assay [2]; 47.3 µM (active) and 34 µM (active) and 25.4 µM (active) in [9]; 46.1 µM (active) and 27 µM (active) and 14.5 µM (active) in assay [3]; 52.5 µM (active) and 51.7 µM (active) and 30.8 µM (active) in assay [4]; 0.577 µM (active) in assay [5].

Consider `Cc1cc(F)ccc1-c1cc(N2CC[C@@H](O)[C@H]2CO)ncc1N(C)C(=O)C(C)(C)c1cc(C(F)(F)F)cc(C(F)(F)F)c1`, for which the AC50 in [1] was 45.3 µM (active); in assay [9] it was 36 µM (active); in [3], 23.7 µM (active); in [4] it was 26.4 µM (active). Further, the compound was called inactive in [5], in assay [6], in assay [10] and in [7].

Consider `CCCCOC(=O)c1ccc(O)cc1`, for which the result in assay [1], in assay [2], in assay [9], in assay [3], in [4] and in assay [5] was inactive. In addition, the AC50 is 51.7 µM (active) in assay [6], 41.1 µM (active) in assay [7] and 24.9 µM (active) in [8].

`CCN(Cc1cccnc1)C(=O)c1cccc(Cl)c1[C@]1(C)C(=O)N(Cc2ccc(OC)cc2OC)c2ccc(Cl)cc21`: the concentration at half-maximal activity (AC50) was 40.9 µM (active) in assay [1], 52.1 µM (active) in [9], 44.5 µM (active) in assay [4] and 6.06 µM (active) in assay [5]. Also, the result in assay [3], in [6], in assay [10] and in [8] was inactive.

Regarding `C[C@]12CC[C@@H]3c4ccc(O)cc4CC[C@H]3[C@@H]1CC[C@H]2O`, the concentration at half-maximal activity (AC50) in [1] is 67.5 µM (active) and 15.8 µM (active); in [9] it was 73.4 µM (active) and 16.7 µM (active); in assay [4], 26.2 µM (active). Also, the compound was called inactive in assay [5], in assay [6], in assay [7] and in assay [8].

For `CC1(C)NC(=O)N(c2ccc([N+](=O)[O-])c(C(F)(F)F)c2)C1=O`, the outcome in [1], in assay [9], in [3], in assay [4], in [5] and in [6] was inactive. Besides, the call in assay [7] was inactive.

In the case of `O=C(O)c1ccccc1C(=O)OCc1ccccc1`, the result in assay [1], in assay [9], in assay [3], in assay [4], in assay [5] and in [6] was inactive. Also, the outcome in assay [10] and in assay [8] was inactive.

In the case of `CCCCCCCCN(C)CCCCCCCC`, the outcome in [1], in [4], in assay [5], in [6], in [7] and in assay [8] was inactive.

Regarding `Cc1ncc(CO)c(CO)c1O`, the result in [1], in assay [9], in [3], in [4], in [5] and in [6] was inactive. Also, the compound was classed as inactive in assay [7] and in [8].

With `OC12N=C(c3ccccc3)SC1Cc1cc(Cl)ccc12` (configuration not stated), the result in assay [9] and in assay [5] was inactive. For the same compound, the AC50 in [4] is 86.6 µM (active); in assay [6], 47.3 µM (active); in assay [7], 11.1 µM (active); in assay [8], 15.1 µM (active).

As for `Cc1ccc2oc(CN(Cc3ccccc3)C(=O)Nc3c(F)cc(F)cc3F)c(-c3ccc(Cl)cc3)c2c1`, the result in assay [1], in assay [9], in [3], in [4], in assay [5] and in assay [6] was inactive. In addition, the outcome in assay [7] and in [8] was inactive.

For the compound `CN1C(=O)CC[C@H]1c1cccnc1`, the result in assay [1], in [3], in assay [4], in [5], in assay [6] and in assay [7] was inactive. The outcome in assay [8] was inactive.

Consider `CCO[Si](CCCNC(N)=O)(OCC)OCC`, for which the result in [1], in [9], in assay [4], in assay [5], in [10] and in assay [7] was inactive. Further, in [8], the result was inactive.

On to `OCCO`, for which the result in [1], in assay [9], in assay [3], in [4], in [5] and in [6] was inactive. For the same compound, the compound was classed as inactive in assay [10], in assay [7] and in [8].

In the case of `Cc1occc1C(=O)Nc1ccc(C(=O)N2CCC(F)(F)/C(=C\C(=O)N3CCC(N4CCCCC4)CC3)c3ccccc32)cc1`, the outcome in [1], in assay [9], in assay [3], in [5], in [6] and in assay [7] was inactive. Moreover, in assay [8], the compound was classed as inactive.

Consider `O=C=NCCCCCCN=C=O`, for which the outcome in assay [1], in assay [9], in assay [3], in [4], in assay [5] and in [6] was inactive. Besides, in assay [8], the call was inactive.

Consider `CCCCCc1ccc(N)cc1`, for which the result in [1], in [3], in [4], in assay [5], in [6] and in assay [10] was inactive. For the same compound, the compound was classed as inactive in assay [8].

`CCCCCCCCCCCO`: the result in assay [1], in assay [9], in assay [3], in assay [5], in assay [6] and in assay [7] was inactive. Moreover, the compound was classed as inactive in [8].
